Source: PubChem BioAssay
tim23-1 inh: growth inhibitors of tim23-1 mutant yeast, primary screen, luminescence, uHTS | AID 463212, 2010 | hit rate 1.3% among 330,000 | S. cerevisiae tim23-1 growth, BacTiter-Glo luminescence, 24 h | inhibition, % at 20 µM;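 active = growth inhibition of the mutant yeast at or above 50%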;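 also: temperature-sensitive mutant grown at 25 °C; plate controls were DMSO-treated mutant yeast for no effect and medium wells lacking yeast for full effect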
tim10-1 inh: growth inhibitors of tim10-1 mutant yeast, primary screen, luminescence, uHTS | S. cerevisiae tim10-1 ts strain growth, BacTiter-Glo, 24 h | inhibition, % at 20 µM | hit rate 2.2% among 330,000;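 active = inhibition of at least 40%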;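 also: mutant grown at 25 °C; 0% = DMSO wells with yeast and 100% = wells holding no yeast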
TIM10 inh: growth inhibitors of isogenic TIM10 control yeast, primary screen, counter-screen for tim10-1 yeast inhibitor project, luminescence, uHTS. AID 463195, 2010. inhibition, % at 10 µM. S. cerevisiae TIM10 strain growth, BacTiter-Glo luminescence, 24 h. hit rate 1.4% among 330,000;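 active = inhibition of 40% or more at the single tested concentration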;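 also: wild-type TIM10 isogenic control strain grown at permissive 25 °C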
NLRP3 yeast inh: NALP3 inflammasome inhibitors in reconstituted yeast, primary screen, luminescence, uHTS | Yeast reconstituted NLRP3/ASC/caspase-1, beta-gal luminescence, 24 h | inhibition, % at 10 µM | hit rate 0.39% among 330,000;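 active = inhibition of 50% or more; inactive = inhibition below 50%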;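 also: plate controls were induced DMSO wells for no effect and uninduced yeast grown without galactose for full effect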
NALP1 yeast inh: NALP1 inflammasome inhibitors in reconstituted yeast, colorimetric, S. cerevisiae, triplicate retest | S. cerevisiae NALP1/ASC/caspase-1 growth, X-gal OD620, 72 h | inhibition, % at 10 µM | hit rate 0.61% among 280,000; in the data active = inhibition mostly above about 24%, no sharp cut-off; inactive = mostly below about 32%
* = called active by the depositor; x = not tested or not shown. Sampled rows, rich in hits. Any-hit rate of the full collection: about 4%.

SMILES | tim23-1 inh | tim10-1 inh | TIM10 inh | NLRP3 yeast inh | NALP1 yeast inh
CC(C)CN(C(=O)c1ccc(C(F)(F)F)cc1)c1c(N)n(CC(C)C)c(=O)[nH]c1=O | 15 | -2 | 12 | -4 | 20
Cc1ccc([C@H]2C(C(=O)O)=CC[C@@H](c3ccc(C)cc3)N2S(=O)(=O)c2ccccc2C)cc1 | 28 | 14 | 8 | 2 | x
O=C(O)CC1Sc2nnc(COc3ccc(Cl)cc3)n2N=C1c1ccccc1 (centres undefined) | 7 | 12 | 13 | -11 | 6
Cc1oc2cc(O)ccc2c(=O)c1Oc1ccc2ccccc2c1 | 42 | 21 | 20 | 18 | 32*
O=c1c2ccccc2nc2n1C(CSc1ccc(Br)cc1)CN2 (centres undefined) | -4 | -22 | -13 | -7 | 31*
OC(CSc1c(Cl)cccc1Cl)CN1CCN(c2ccccc2F)CC1 (centres undefined) | 15 | 36 | 7 | 22 | 60*
O=C(NC(=S)Nc1cccnc1)c1cc2ccccc2o1 | 25 | 11 | 17 | 37 | 47*
COC(=O)C1C(c2ccccc2)C=CC(c2ccccc2)C1C(=O)O (centres undefined) | 4 | -4 | 1 | -2 | x
COCCNC(=S)N1CCc2cc(OC)c(OC)cc2C1c1cccs1 (centres undefined) | 16 | 18 | -2 | -6 | 24*
CC(C)C[C@H](NC(=O)OC(C)(C)C)C(=O)N[C@@H](CO)[C@H](O)[C@@H]1C[C@@H]1C(=O)N(C)C | -6 | -1 | 0 | -7 | 26
Cc1cc(N2CCN(C)CC2)nc2ccc(NC(=O)c3ccc(Br)o3)cc12 | -6 | -7 | -5 | 3 | 38*
O=C(N/N=C/c1cc([N+](=O)[O-])ccc1O)C12CC3CC(CC(C3)C1)C2 | 2 | 9 | 23 | 17 | 6
COc1ccc(/C=C/C(=O)O/N=C(\N)c2ccccc2)cc1OC | 18 | 0 | 15 | 13 | 33
O=C(O)C1=C[C@H](c2ccc(C(F)(F)F)cc2)C[C@H](OCc2ccc(CO)cc2)O1 | 21 | 19 | 15 | 13 | 22*
CC(=O)c1ccc(-c2ccc(C(=O)Nc3nc(C)c(C(C)=O)s3)o2)cc1 | 1 | -1 | -2 | 14 | x
COc1cccc(CN2CCN(S(=O)(=O)c3ccc(Br)cc3)CC2)c1 | 21 | 17 | 4 | 24 | 3
COc1ccc(NC(=O)CSCc2cc(=O)n3cc(C)sc3n2)cc1 | 2 | 7 | 10 | 13 | 18
COc1cc(C(=O)Oc2cc(N)n(S(=O)(=O)c3ccccc3)n2)cc(OC)c1OC | 35 | 25 | 20 | 9 | 10
COC(=O)c1ccccc1NC(=O)CSc1n[nH]c(-c2cccnc2)n1 | 13 | 13 | 20 | 11 | 33*
COc1ccc2cnn(-c3ccc(C)cc3)c(=O)c2c1OC | 24 | 19 | 8 | 20 | 64*
COc1ccc(CC(=O)OCC(=O)Nc2c(C)n(C)n(-c3ccccc3)c2=O)cc1OC | 5 | 5 | -5 | -3 | x
O=C(Nc1cccc(N=Cc2cc(Br)cc(Br)c2O)c1)c1ccco1 | x | x | x | x | 65*
Cc1ccc(-n2c(=O)c(C#N)cc3c(=O)n4cccc(C)c4nc32)cc1 | -30 | 7 | -19 | 13 | 37*
O=C(c1nc2n(n1)C(c1ccc(Cl)cc1)C=C(c1ccccc1)N2)N1CCOCC1 (centres undefined) | 10 | 29 | 12 | -23 | 31*
CC1CCCN(CCCCOc2cccc(Br)c2)C1 (centres undefined) | -21 | -46 | -79 | 6 | 37
SMILES | tim23-1 inh | tim10-1 inh | TIM10 inh | NLRP3 yeast inh | NALP1 yeast inh
COc1ccc(CCNCc2ccc(OCC(=O)N3CCCCC3)c(OC)c2)cc1OC | 3 | 2 | -8 | -3 | 34*
COc1ccc(-n2c(=O)[nH]cc(C(=O)N3CCCc4ccccc43)c2=O)cc1 | 1 | 1 | -13 | -5 | 27*
C=C(C)CNC(=S)N/N=C/c1ccc([N+](=O)[O-])cc1 | -9 | -16 | -41 | 21 | 32*
Nc1c2c(nc3sc4c(c13)CCCCC4)CCCCC2 | 29 | 19 | 9 | 17 | 64*
Cc1csc(NC(=O)C(NC(=O)c2ccccc2F)C(C)C)n1 (centres undefined) | 6 | -14 | -10 | 10 | -10
CS(=O)(=O)c1nc(-c2ccco2)cc(C(F)(F)F)n1 | 14 | 17 | 25 | 37 | 61*
CC(=O)N1CCN(c2ccc(C(N)=O)cc2[N+](=O)[O-])CC1 | 9 | 10 | -7 | -6 | 32*
Cc1onc(-c2c(Cl)cccc2Cl)c1C(=O)Nc1nc(C(C)(C)C)cs1 | 15 | 7 | 31 | 9 | 36*
